Experimental data published in ChEMBL document CHEMBL1961873, “Compounds: GSK PKIS; Assays: Nanosyn kinase panel” (2012).

What follows are compounds tested on Mast/stem cell growth factor receptor Kit (Homo sapiens), P10721 [T670I]. Conditions: at 1 µM.
Sequence of Mast/stem cell growth factor receptor Kit (Homo sapiens), P10721 [T670I] (P10721 whole entry T670I): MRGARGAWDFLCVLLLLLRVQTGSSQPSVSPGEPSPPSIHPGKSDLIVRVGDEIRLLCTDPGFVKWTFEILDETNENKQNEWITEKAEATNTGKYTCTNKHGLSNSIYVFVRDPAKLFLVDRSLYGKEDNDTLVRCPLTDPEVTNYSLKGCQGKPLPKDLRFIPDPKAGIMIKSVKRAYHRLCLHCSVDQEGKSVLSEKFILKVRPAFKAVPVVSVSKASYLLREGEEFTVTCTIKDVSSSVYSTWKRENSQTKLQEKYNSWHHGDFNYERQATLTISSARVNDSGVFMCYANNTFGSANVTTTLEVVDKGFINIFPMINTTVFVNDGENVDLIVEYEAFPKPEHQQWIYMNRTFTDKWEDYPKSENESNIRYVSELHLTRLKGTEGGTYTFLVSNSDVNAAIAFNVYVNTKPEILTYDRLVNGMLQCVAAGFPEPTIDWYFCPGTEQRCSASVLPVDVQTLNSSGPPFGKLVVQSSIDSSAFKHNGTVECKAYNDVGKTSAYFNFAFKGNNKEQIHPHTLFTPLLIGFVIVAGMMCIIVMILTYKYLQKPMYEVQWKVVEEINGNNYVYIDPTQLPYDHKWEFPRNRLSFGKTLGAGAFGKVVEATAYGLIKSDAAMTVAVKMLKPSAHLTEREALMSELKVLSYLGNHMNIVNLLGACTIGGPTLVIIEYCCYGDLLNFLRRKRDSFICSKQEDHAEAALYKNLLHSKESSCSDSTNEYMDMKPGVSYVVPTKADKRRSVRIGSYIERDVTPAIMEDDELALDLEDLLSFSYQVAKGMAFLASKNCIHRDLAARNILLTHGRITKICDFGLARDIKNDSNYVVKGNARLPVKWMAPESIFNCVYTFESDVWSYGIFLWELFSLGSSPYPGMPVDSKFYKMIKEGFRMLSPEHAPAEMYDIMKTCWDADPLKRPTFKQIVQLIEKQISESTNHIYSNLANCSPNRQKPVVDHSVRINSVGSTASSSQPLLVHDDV
For CNC(=O)c1cncc(/C=C/c2c(Cl)cccc2Cl)c1, the inhibition was 0.46%.
Work on Cc1nnc(-c2ccc(C)c(-c3ccc(C(=O)Nc4cccc(C#N)c4)cc3)c2)o1 yielded an inhibition of 1.69%.
CN(C)c1cc2c(Nc3ccc4nc(Cc5ccccc5)[nH]c4c3)ncnc2cn1 showed an inhibition of 6.63%.
With Cc1cccc(-c2n[nH]cc2-c2ccc3ncccc3n2)n1 the inhibition was -0.51%.
CS(=O)(=O)CCN(CC#N)Cc1ccc(-c2ccc3ncnc(Nc4ccc(OCc5cccc(F)c5)c(Cl)c4)c3c2)o1 was tested, and the inhibition was 0.88%.
In the case of CCn1c(-c2nonc2N)nc2c(C#CC(C)(C)O)nc(OC[C@@H](N)c3ccccc3)cc21, the inhibition is reported as -0.45%.
CC(=O)Nc1cccc(C#Cc2cncnc2Nc2ccc(OCc3cccc(F)c3)c(Cl)c2)n1 was tested, and the inhibition was 0.59%.
For CC1=C(C(=O)Nc2ccc3[nH]ncc3c2)C(c2ccc(Cl)c(Cl)c2)CC(=O)N1 (configuration not stated), the inhibition was 1.52%.
In the case of O=C1Nc2ccc(C(=O)c3ccco3)cc2C1=Cc1cc(Cl)c(O)c(Cl)c1, the inhibition is reported as 21.1%.
Compound CS(=O)(=O)Nc1ccc(N/C=C2\C(=O)Nc3ccccc32)cc1 has an inhibition of 61.3%.
COc1cc2ncn(-c3cc(OCc4ccccc4Cl)c(C(N)=O)s3)c2cc1OC gave an inhibition of 8.11%.
Fc1cccc(COc2ccc(Nc3ncnc4sc(-c5cccs5)cc34)cc2Cl)c1 was tested, and the inhibition was 2.96%.
With [O-][S+]1CCN(Cc2ccc(-c3ccc4ncnc(Nc5ccc(OCc6ccccc6)c(F)c5)c4c3)o2)CC1 the inhibition was 1.07%.
Cc1ccc(C(=O)NC2CCCCC2)cc1-c1ccc(C(=O)NCC2CC2)cc1 was tested, and the inhibition was 0.31%.
Cc1nn(C)c2cc(N(C)c3ccnc(Nc4cccc(S(N)(=O)=O)c4)n3)ccc12 was tested, and the inhibition was 38.2%.
Work on CCN1CCC(CC(=O)Nc2n[nH]c3nc(-c4cccs4)c(Br)cc23)CC1 yielded an inhibition of 0.16%.
COc1ccc(-c2nn3ncccc3c2-c2ccnc(Nc3ccc(Cl)c(C(F)(F)F)c3)n2)cc1 gave an inhibition of 1.14%.
